SMILES strings stand for the structures. Inconclusive results are not listed. The source made the active and inactive calls. The calls were made as follows: active = hit-call score of the fitted dose curve at least 0.9, where 1 is the maximum; inconclusive = response in the unintended direction; inactive = score below 0.9.

The assay can be described thus: Tanguay_ZF_120hpf_NC_legacy: (Legacy) Oregon State University Tanguay Lab 120 Hour Post-fertilization zebrafish Assay for Notochord and Tail Malformation (AID 2283656). How it is done: Tanguay_ZF_120hpf_legacy is a whole embryo, multiplexed endpoint assay using zebrafish larvae exposed for 120 hours post fertilization on a 96-well plate.Tanguay_ZF_120hpf_NC_legacy is one of one assay component(s) measured or calculated from the Tanguay_ZF_120hpf_legacy assay. It is designed to make measurements of zebrafish development as detected with brightfield microscopy of developing zebrafish embryos.Data from the assay component Tanguay_ZF_120hpf_NC_legacy was analyzed into 1 assay endpoints. This assay endpoint, Tanguay_ZF_120hpf_NC_legacy, was analyzed in the positive analysis fitting direction relative to DMSO as the negative control and baseline of activity. Using a type of morphology reporter, gain-of-signal activity can be used to understand changes in developmentals as they relate to the whole embryo. To generalize the intended target to other relatable targets, this assay endpoint is annotated to the zebrafish development intended target family, where the subfamily is embryonic notochord morphogenesis.
Zebrafish husbandry: Tropical 5D wild-type adult zebrafish were housed in at an approximate density of 1000 per 100 gallon tank at the Sinnhuber Aquatic Research Laboratory, Oregon State University, Corvallis, OR. Each tank was kept at standard laboratory conditions of 28C on a 14-h light/10-h dark photoperiod in fish water consisting of reverse osmosis water supplemented with a commercially available salt (Instant Ocean). Spawning funnels were placed into the tanks the night prior, and embryos were collected and staged. To increase bioavailability, the chorion was enzymatically removed using pronase (63.6mg/ml, >/= 3.5U/mg, Sigma-Aldrich: P5147) at 4 hours post fertilization (hpf) using a custom automated dechorionator.Chemical exposures: Six hpf dechorionated embryos were placed 1 embryo per well in a 96-well plate prefilled with 90 ul of EM using automated embryo placement systems (AEPS). Ten microliters of each row of dilution plate 2 was added to 2 exposure plates. The final DMSO concentration used was 0.64% (vol/vol). Thirty-two embryos were also exposed to 5uM trimethyltin chloride (positive control). Plates were sealed to prevent evaporation and foil covered to reduce light exposure and kept in a 28C incubator. Embryos were statically exposed until 120 hpf. At 24 hpf, embryos were assessed for photomotor response using a custom photomotor response analysis tool (PRAT) and for developmental toxicity endpoints (MO24: mortality at 24 hpf, DP: developmental progression, SM: spontaneous movement, and NC: notochord distortion). At 120 hpf, locomotor activity was measured using Viewpoint Zebralab and assessed for 18 endpoints. Zebrafish acquisition and analysis program (ZAAP), a custom program designed to inventory, acquire, and manage zebrafish data, was used to collect developmental endpoints as either present or absent (i.e., binary responses were recorded). If mortality occurred for an embryo (at either 24 or 120 hpf), the non-mortality endpoints were not measured.
For the molecule `CCOP(=S)(OCC)SCSC(C)(C)C`, the molecule was classed as inactive. For `O=C(N[C@H]1CN2CCC1CC2)c1cc2ccoc2cn1`, the molecule was called inactive.

With `O=NN(c1ccccc1)c1ccccc1`, the result was inactive. The same measure for `O=C(NC(=O)c1c(F)cccc1F)Nc1cc(Cl)c(OC(F)(F)C(F)F)c(Cl)c1`: “inactive”; for `Cc1cc(O)ccc1Cl`: “inactive”. Take `CCC(=O)O[C@H]1CC[C@H]2[C@@H]3CCC4=CC(=O)CC[C@]4(C)[C@H]3CC[C@]12C`: the molecule was called inactive. The same measure for `C=CC(=O)NCNC(=O)C=C`: “inactive”; for `CCCN(CCC)N=O`: “inactive”. On to `Clc1ccc(C(Cl)(Cl)Cl)cc1`, for which the molecule was called inactive. The same measure for `CCCCCCCCCC[N+](C)(C)CCCCCCCCCC`: “inactive”; for `C[C@]12CCC(=O)C=C1CC[C@@H]1[C@@H]2CC[C@@]2(C)[C@H]1CC[C@]2(C)O`: “inactive”; for `CCC(C)c1cc([N+](=O)[O-])cc([N+](=O)[O-])c1O` (stereo not given): “inactive”. Turning to `Oc1ccc(Cl)cc1Cl`, the molecule was classed as inactive. With `CN(C)CCO`, the molecule was classed as inactive. The result for `Oc1c(Cl)c(Cl)c(Cl)c(Cl)c1Cl` reads “inactive”; that for `Cc1cc(-c2ccc(N)c(C)c2)ccc1N`, “inactive”.

For the molecule `O=S(=O)(O)C(F)(F)C(F)(F)C(F)(F)C(F)(F)C(F)(F)C(F)(F)F`, the call was inactive.

Consider `COS(=O)(=O)OC`, for which the molecule was called inactive. The same measure for `CCCCCCCCCc1ccc(O)cc1`: “inactive”. The result for `CN(C)c1nc(=O)n(C2CCCCC2)c(=O)n1C` reads “inactive”; that for `C=CC(N)=O`, “inactive”; that for `Cc1ccccc1CO[C@@H]1C[C@@]2(C(C)C)CC[C@]1(C)O2`, “inactive”. With `O=C(O)C(F)(F)C(F)(F)C(F)(F)C(F)(F)C(F)(F)C(F)(F)C(F)(F)C(F)(F)F`, the result was inactive.

Regarding `CC(c1ccc(O)cc1)(c1ccc(O)cc1)c1ccc(O)cc1`, the outcome was inactive. The result for `O=C(O)C(F)(F)C(F)(F)C(F)(F)C(F)(F)C(F)(F)F` reads “inactive”; that for `Clc1ccc(C(c2ccccc2Cl)C(Cl)(Cl)Cl)cc1` (stereo not given), “inactive”.

For the molecule `ClC1=C(Cl)[C@]2(Cl)[C@@H]3[C@@H]4C[C@@H]([C@H]5O[C@@H]45)[C@@H]3[C@@]1(Cl)C2(Cl)Cl`, the call was inactive. The same measure for `Cc1ccc(O)c(C)c1`: “inactive”; for `Oc1ccc(C(c2ccc(O)cc2)(C(F)(F)F)C(F)(F)F)cc1`: “inactive”; for `ClC1=C(Cl)[C@]2(Cl)[C@@H]3[C@H]4C[C@H]([C@@H]5O[C@H]45)[C@@H]3[C@@]1(Cl)C2(Cl)Cl`: “inactive”. The result for `Nc1ccc(-c2ccc(N)cc2)cc1` reads “inactive”; that for `Cc1ccccc1O`, “inactive”; that for `Cc1cc2c3c(c1)C(c1ccccc1)=N[C@@H](NC(=O)c1ccncc1)C(=O)N3CC2`, “inactive”. The result for `O=C(O)C(F)(F)C(F)(F)C(F)(F)C(F)(F)C(F)(F)C(F)(F)C(F)(F)C(F)(F)C(F)(F)F` reads “inactive”; that for `CC(C)(c1ccccc1)c1ccc(O)cc1`, “inactive”. For the molecule `ClC(Cl)=C(c1ccc(Cl)cc1)c1ccc(Cl)cc1`, the molecule was classed as inactive. Consider `CO/C=C(/C(=O)OC)c1ccccc1COc1cccc(C(F)(F)F)n1`, for which the molecule was called inactive.

On to `O=C(NC(=O)c1cc(F)c(F)cc1Cl)Nc1cc(F)ccc1N1CCC(C(=O)O)CC1`, for which the result was inactive. `CCNc1nc(NC(C)C)nc(SC)n1`: the call was inactive. The same measure for `C[C@]12CCC(=O)C=C1CC[C@@H]1[C@@H]2CC[C@]2(C)C(=O)CC[C@@H]12`: “inactive”.
